Consider 28 compounds from PubChem BioAssay AID1347414 (National Center for Advancing Translational Sciences (NCATS), 2020).

Results filed as inconclusive are left out. Activity calls are given as the source filed them. Calls come from the whole dose curve; as a rule, active = well fitted inhibition curve with a large enough effect; inconclusive = small, poorly fitted or top-dose-only effect; inactive = no such curve, though single readings can be large or run the other way.
% is set by controls: 0 for no effect and ±100 for the full control effect; potency is the fitted concentration of half-maximal effect.

A short description of this assay: qHTS to identify inhibitors of the type 1 interferon - major histocompatibility complex class I in skeletal muscle: Secondary screen by immunofluorescence.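 For activity change, negative = inhibition: digitonin at 100 µM served as the cytotoxic control.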 Note: nearly all actives have a fitted effect of over 70% in size. To be noted: C25cl48 myoblasts, IFN-b induced HLA-ABC immunofluorescence, 24 h, Viability; series mostly up to 49.8 µM; activity change, negative = inhibition: at the top concentration. The gist of the method: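 Immortalized human myoblasts C25cl48 were stimulated with 4.0 ng/ml IFN-beta and exposed to an 11-point 1:3 compound titration, top 50 uM, for 24 h at 37 C. They were then fixed and immunostained for HLA-ABC, and quantified by laser scanning cytometry.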
(In qHTS, concentration-response curves come from the screen itself.)
With `COc1cc(Nc2ncc(F)c(Nc3ccc4c(n3)NC(=O)C(C)(C)O4)n2)cc(OC)c1OC`, the “activity change, negative = inhibition” value was -3.83% (inactive).

Turning to `CC(C)[C@H](C(=O)Nc1ccc(C(=O)NO)cc1)c1ccccc1`, the “activity change, negative = inhibition” value is -1.44% (inactive).

On to `COC(=O)C[C@](O)(CCCC(C)(C)O)C(=O)O[C@@H]1C(OC)=C[C@]23CCCN2CCc2cc4c(cc2[C@H]13)OCO4`, for which the “activity change, negative = inhibition” value was 25.5% (inactive).

For the compound `Cc1ccc(-c2ncn(-c3ccc(Nc4nccc(-c5cccc(N6CCOCC6)c5)n4)cc3)n2)cn1`, the “activity change, negative = inhibition” value was -0.586% (inactive).

On to `C[C@@H]1CCN(C(=O)CC#N)C[C@@H]1N(C)c1ncnc2[nH]ccc12`, for which the “activity change, negative = inhibition” value is 0.722% (inactive).

As for `CC[C@@]1(O)C(=O)OCc2c1cc1n(c2=O)Cc2cc3c(CN(C)C)c(O)ccc3nc2-1`, the “activity change, negative = inhibition” value is -1.12% (inactive).

In the case of `Cc1ccc(C(N)=O)cc1Nc1nccc(-c2cn(C(C)C)c3cnccc23)n1`, the “activity change, negative = inhibition” value is 0.513% [at 99.5 µM] (inactive).

`CC(C)c1cc(CNc2nc(Nc3cc(C4CC4)[nH]n3)cc(N3CCN(C)CC3)n2)on1`: the “activity change, negative = inhibition” value was -19.3% (inactive).

Regarding `C[C@H](Nc1ncnc2nc[nH]c12)c1cc2cccc(Cl)c2c(=O)n1-c1ccccc1`, the “activity change, negative = inhibition” value is -1.87% (inactive).

Regarding `CCN(CC)CCOc1ccc(Nc2ncc3cc(-c4c(Cl)cccc4Cl)c(=O)n(C)c3n2)cc1`, the Potency was 9.13 µM (active).

As for `CS(=O)(=O)N1CCC(NC(=O)c2[nH]ncc2NC(=O)c2c(Cl)cccc2Cl)CC1`, the “activity change, negative = inhibition” value was -1.09% (inactive).

For `O=C(/C=C/C#Cc1cccc(NS(=O)(=O)c2ccccc2)c1)NO`, the “activity change, negative = inhibition” value is -5.42% (inactive).

As for `CC(=O)Oc1ccc(C2(c3ccc(OC(C)=O)cc3)C(=O)Nc3ccccc32)cc1`, the “activity change, negative = inhibition” value was 12.6% (inactive).

For `CC(=O)NCC(=O)N1[C@@H]2CC[C@H]1c1ccc(Nc3ncc(C(F)(F)F)c(NC4CCC4)n3)cc12`, the “activity change, negative = inhibition” value was -12.4% (inactive).

Consider `CC1=C(CO)C(=O)O[C@@H]([C@@H](C)[C@H]2CC[C@H]3[C@@H]4C[C@H]5O[C@]56[C@@H](O)C=CC(=O)[C@]6(C)[C@H]4CC[C@]23C)C1`, for which the Potency is 2.05 µM (active).

Consider `COc1cccc2c1C(=O)c1c(O)c3c(c(O)c1C2=O)C[C@@](O)(C(=O)CO)C[C@@H]3O[C@H]1C[C@H](N)[C@H](OC2CCCCO2)[C@H](C)O1` (stereo partly drawn), for which the “activity change, negative = inhibition” value is 4.58% (inactive).

`CN1CCN(c2cccc(Nc3nc4c(-c5ccc(S(C)(=O)=O)cc5)cccn4n3)c2)CC1`: the “activity change, negative = inhibition” value was -24.5% (inactive).

Regarding `CCNC(=O)c1noc(-c2cc(C(C)C)c(O)cc2O)c1-c1ccc(CN2CCOCC2)cc1`, the “activity change, negative = inhibition” value was 23.3% (inactive).

On to `COC(=O)c1nc(Cl)c(Cl)nc1N`, for which the Potency is 9.13 µM (active).

On to `O=C1NC(=O)[C@@H](c2c[nH]c3ccccc23)[C@H]1c1cn2c3c(cccc13)CCC2`, for which the “activity change, negative = inhibition” value was 9.87% (inactive).

Regarding `C=CCNC1=C2C[C@@H](C)C[C@H](OC)[C@H](O)[C@@H](C)/C=C(\C)[C@H](OC(N)=O)[C@@H](OC)/C=C\C=C(/C)C(=O)NC(=CC1=O)C2=O`, the “activity change, negative = inhibition” value was 3.61% (inactive).

On to `CC[C@H](CC#N)OC(=O)N[C@@H](C)c1cccc(NC(=O)Nc2ccc(-c3cnco3)c(OC)c2)c1`, for which the “activity change, negative = inhibition” value is -3.25% (inactive).

On to `Cc1sc2c(c1C)C(c1ccc(Cl)cc1)=N[C@@H](CC(=O)Nc1ccc(OCCOCCOCCOCCNc3cccc4c3C(=O)N(C3CCC(=O)NC3=O)C4=O)cc1)c1nnc(C)n1-2` (stereo partly drawn), for which the “activity change, negative = inhibition” value was 22.8% (inactive).

For the compound `C[C@H]1C[C@@H]2[C@H]([C@@H](O)C[C@@]3(C)[C@H]2CC[C@]3(O)C(=O)CO)[C@@]2(C)C=CC(=O)C=C12`, the “activity change, negative = inhibition” value is 1.81% (inactive).

Regarding `COc1ccc(F)c(F)c1C(=O)c1cnc(NC2CCN(S(C)(=O)=O)CC2)nc1N`, the “activity change, negative = inhibition” value was 1.88% (inactive).

Take `COc1cc2c(cc1-c1c(C)noc1C)ncc1[nH]c(=O)n([C@H](C)c3ccccn3)c12`: the “activity change, negative = inhibition” value is 10.5% (inactive).

With `Cc1cc(-n2c(=O)ccc3cnc4[nH]ccc4c32)ccc1F`, the “activity change, negative = inhibition” value is -7.36% (inactive).

As to `Cc1ccc2nc(NCCN)c3ncc(C)n3c2c1`, the “activity change, negative = inhibition” value is 9.24% (inactive).
